Source: PubChem BioAssay (NCATS)
Inconclusive results are not listed. Entries that show only a call come without a potency. Calls of active or inactive are those of the source. Calls follow the shape of the dose curve; as a rule, active = well fitted inhibition curve with a large enough effect; inconclusive = small, poorly fitted or top-dose-only effect; inactive = flat fitted curve, though single readings scatter.
Potency is read from the fitted curve at half-maximal effect.

Each compound was assayed on CP329 (assay: qHTS profiling for inhibitors of Plasmodium falciparum proliferation (AID 504749; also: nearly all actives have a fitted effect of over 60% in size)). Details: P. falciparum in erythrocytes, SYBR Green DNA, 72 h; series mostly up to 28.7 µM.
Summary of the method: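 Each compound contacts P. falciparum-infected red blood cells for 72 h at 37 C; lysis buffer (Tris, EDTA, saponin, Triton X, SYBR Green I) is added and fluorescence measured next morning; values normalized to controls.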
With `COC(=O)Nc1nc2ccc(C(=O)c3cccs3)cc2[nH]1` the Potency was “inactive”. With `Clc1ccccc1C(c1ccccc1)(c1ccccc1)n1ccnc1` the Potency was 2.87 µM (active). With `Cc1cn([C@H]2C=C[C@@H](CO)O2)c(=O)[nH]c1=O` the Potency was “inactive”. With `CCOC(=O)c1ncn2c1CN(C)C(=O)c1cc(F)ccc1-2` the Potency was “inactive”. With `CCC1(c2ccccc2)C(=O)NCNC1=O` the Potency was “inactive”. With `CN(C)CCC=C1c2ccccc2C=Cc2ccccc21` the Potency was “inactive”. In the case of `CN(C)CCOC(c1ccccc1)c1ccccc1`, the Potency is reported as “inactive”. For `CN(Cc1cnc2nc(N)nc(N)c2n1)c1ccc(C(=O)N[C@@H](CCC(=O)O)C(=O)O)cc1`, the Potency was “inactive”. For `CC(C)NCC(O)COc1ccc(CCOCC2CC2)cc1` (stereo not given), the Potency was “inactive”. For `Nc1nc2c(ncn2COC(CO)CO)c(=O)[nH]1`, the Potency was “inactive”. `Clc1ccc2c(c1)C(N1CCNCC1)=Nc1ccccc1O2` was tested, and the Potency was “inactive”. `OCCN1CCN(CCCN2c3ccccc3Sc3ccc(C(F)(F)F)cc32)CC1` was tested, and the Potency was 13.5 µM (active). For `COc1nc(C)nc(Cl)c1NC1=NCCN1`, the Potency was “inactive”. For `CC1(CN2CCC(n3c(=O)[nH]c4ccccc43)CC2)OCc2ccccc2-n2cccc21` (stereo not given), the Potency was “inactive”. In the case of `CC(C)(Oc1ccc(C2CC2(Cl)Cl)cc1)C(=O)O` (stereo not given), the Potency is reported as “inactive”. With `NC12CC3CC(CC(C3)C1)C2` the Potency was “inactive”. In the case of `CC[C@@]1(O)C(=O)OCc2c1cc1n(c2=O)Cc2cc3c(CN(C)C)c(O)ccc3nc2-1`, the Potency is reported as 6.75 µM (active). For `COc1ccccc1OCCNCC(O)COc1cccc2[nH]c3ccccc3c12` (stereo not given), the Potency was “inactive”. For `CN(C)C(=N)N=C(N)N`, the Potency was “inactive”. In the case of `CC12CC3CC(C)(C1)CC(N)(C3)C2`, the Potency is reported as “inactive”.
